Among the test systems are DDR1; DDR2; DMPK; DYRK1A; DYRK1B; DYRK2; EGFR; EIF2AK1; EPHA1; EPHA2; EPHA3; EPHA4; EPHA5; EPHA6.
What all share (details): concentration: 1 μM,replicates: in singlicate; n = 1
The test system of the next assay is T1, DCAMKL2.
T1 construct: gene DCLK2

The next assay deals with T2, DCAMKL3.
T2 construct: gene DCLK3

A further assay deals with T3, DLK.
T3 construct: gene MAP3K12

For the next assay, the system named is T4, DMPK2.
T4 construct: gene CDC42BPG

A further assay relates to T5, DRAK1.
T5 construct: gene STK17A

The next assay deals with T6, DRAK2.
T6 construct: gene STK17B

The structures appear in SMILES notation.

Results on ten compounds are retold here after PMC5540273 (PLoS ONE, 2017).
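Further: KINOMEscan kinase panel screen.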

As to `CN1CCN(CCNc2nc3cc(Oc4ccc(NC(=O)Nc5cc(C(F)(F)F)ccc5F)cc4)ccc3[nH]2)CC1.Cl.Cl` [GW768504], the “%Inh” value in the assay with DCAMKL2 is recorded as 10%; with DCAMKL3, 0%; in the assay with DDR1, 96.9%; in the assay on DDR2, 99.2%; in the assay with DLK it was 0%; with DMPK2, 10%. Further, the “%Inh” value turned out to be 0% in the assay with DMPK; 0% in the assay on DRAK1; 17% in the assay with DRAK2; 0% in the assay on DYRK1A; 15% with DYRK1B; 0% in the assay on DYRK2. For the same compound, the “%Inh” value in the assay on EGFR came out at 0%; in the assay with EIF2AK1, 0%; with EPHA1 it was 0%; in the assay on EPHA2, 4%; in the assay with EPHA3, 0%; with EPHA4 it was 28%. The figures for the “%Inh” value in the assay on EPHA5 and in the assay with EPHA6 were 0% and 51%, respectively.
Take `Cn1ccc2ncnc(Oc3ccc(NC(=O)Nc4cccc(C(F)(F)F)c4)c(Cl)c3)c21`: the “%Inh” value in the assay on DCAMKL2 is recorded as 0%; with DCAMKL3, 7%; with DDR1 it was 99.9%; in the assay on DDR2 it was 99.9%; with DLK, 0%; with DMPK2 it was 0%. Besides, the “%Inh” value stood at 0% in the assay with DMPK; 0% in the assay on DRAK1; 0% in the assay on DRAK2; 0% in the assay on DYRK1A; 49% with DYRK1B; 0% with DYRK2. Also, the “%Inh” value with EGFR is 5%; with EIF2AK1, 0%; with EPHA1, 54%; with EPHA2 it was 94.5%; in the assay with EPHA3, 97.6%; in the assay with EPHA4, 88%. In addition, the entries for the “%Inh” value in the assay on EPHA5 and in the assay with EPHA6 were 84% and 99.7%, respectively.
`COC(=O)c1cccc(NC(=O)NC2CCN(c3ccnc(Nc4cc(OC)c(OC)c(OC)c4)n3)C2)c1` (centres unmarked) [GSK1379767]: the “%Inh” value came out at 0% in the assay with DCAMKL2; 0% with DCAMKL3; 13% in the assay on DDR1; 55% in the assay with DDR2; 61% in the assay on DLK; 27% in the assay with DMPK2. Moreover, the “%Inh” value was determined as 0% with DMPK; 0% in the assay on DRAK1; 0% with DRAK2; 0% in the assay on DYRK1A; 15% in the assay on DYRK1B; 2% with DYRK2. In addition, the “%Inh” value came to 33% in the assay on EGFR; 0% in the assay on EIF2AK1; 0% in the assay with EPHA1; 16% with EPHA2; 15% in the assay with EPHA3; 6% with EPHA4. Also, the “%Inh” value in the assay on EPHA5 and with EPHA6 was 0% each time.
Consider `COc1cc(Nc2nccc(N3CCC(NC(=O)c4cccc(C#N)c4)C3)n2)cc(OC)c1OC` (centres unmarked) [GSK1379751], for which the “%Inh” value was found to be 0% in the assay with DCAMKL2; 0% in the assay on DCAMKL3; 0% in the assay on DDR1; 24% with DDR2; 30% in the assay on DLK; 1% with DMPK2. Further, the “%Inh” value with DMPK was 0%; with DRAK1 it was 20%; in the assay with DRAK2, 4%; in the assay on DYRK1A, 0%; in the assay with DYRK1B it was 15%; in the assay with DYRK2, 0%. For the same compound, the “%Inh” value is listed as 29% with EGFR; 0% in the assay on EIF2AK1; 11% with EPHA1; 2% with EPHA2; 0% in the assay with EPHA3; 4% in the assay on EPHA4. Also, the “%Inh” value in the assay on EPHA5 and in the assay on EPHA6 was 0% in each case.
With `CN(c1ccc2c(c1)nc(NCc1ccc(F)cc1)n2C)c1ccnc(Nc2ccc(CS(C)(=O)=O)cc2)n1.Cl` [GW813244], the “%Inh” value with DCAMKL2 is reported as 0%; in the assay on DCAMKL3, 0%; with DDR1, 98.4%; in the assay with DDR2, 100%; with DLK, 0%; with DMPK2, 0%. The “%Inh” value was found to be 0% with DMPK; 15% with DRAK1; 7% in the assay with DRAK2; 0% in the assay with DYRK1A; 4% in the assay on DYRK1B; 30% with DYRK2. The “%Inh” value in the assay with EGFR is on record as 18%; in the assay with EIF2AK1, 0%; in the assay with EPHA1, 0%; with EPHA2, 12%; in the assay with EPHA3 it was 5%; in the assay with EPHA4 it was 20%. Further, the “%Inh” value in the assay on EPHA5 stood at 0%; in the assay on EPHA6, 23%.
Turning to `CCOC(=O)N1CCC(n2cnc(-c3ccc(F)cc3)c2-c2ccnc(N)n2)CC1` [SB-219952], the “%Inh” value with DCAMKL2 is given as 15%; with DCAMKL3, 18%; in the assay on DDR1, 83%; in the assay on DDR2 it was 60%; in the assay with DLK, 0%; in the assay on DMPK2 it was 39%. Besides, the “%Inh” value with DMPK was 22%; with DRAK1, 0%; with DRAK2, 0%; in the assay with DYRK1A it was 2%; in the assay with DYRK1B, 30%; with DYRK2 it was 21%. Besides, the “%Inh” value in the assay with EGFR is 32%; in the assay on EIF2AK1, 19%; with EPHA1 it was 9%; in the assay on EPHA2, 13%; in the assay on EPHA3, 14%; in the assay on EPHA4, 9%. Besides, the figures for the “%Inh” value in the assay with EPHA5 and in the assay on EPHA6 were 0% and 12%, respectively.
Regarding `CS(=O)(=O)c1cccc(CNc2nc(Nc3ccc4c(c3)[C@@H]3C[C@@H]4CNC3=O)ncc2C(F)(F)F)c1`, the “%Inh” value is listed as 0% with DCAMKL2; 0% with DCAMKL3; 0% in the assay on DDR1; 6% in the assay on DDR2; 9% in the assay on DLK; 0% in the assay on DMPK2. For the same compound, the “%Inh” value came out at 0% in the assay on DMPK; 96.3% in the assay with DRAK1; 96.4% in the assay on DRAK2; 6% in the assay on DYRK1A; 6% with DYRK1B; 12% with DYRK2. Also, the “%Inh” value in the assay with EGFR came to 5%; in the assay on EIF2AK1 it was 0%; with EPHA1, 12%; in the assay with EPHA2, 2%; in the assay with EPHA3, 6%; in the assay with EPHA4, 2%. Besides, the “%Inh” value in the assay on EPHA5 came out at 0%; in the assay on EPHA6, 11%.
Take `O=C(NOCC1CC1)c1cc(Br)c(F)c(F)c1Nc1ccc(I)cc1Cl`: the “%Inh” value was 2% in the assay with DCAMKL2; 0% in the assay on DCAMKL3; 0% in the assay on DDR1; 22% in the assay with DDR2; 0% in the assay with DLK; 0% in the assay with DMPK2. Also, the “%Inh” value was found to be 0% in the assay with DMPK; 0% in the assay on DRAK1; 0% with DRAK2; 0% in the assay on DYRK1A; 17% in the assay on DYRK1B; 0% with DYRK2. Besides, the “%Inh” value in the assay on EGFR, with EIF2AK1, with EPHA1, in the assay with EPHA2, with EPHA3 and in the assay with EPHA4 was 0% in each case. Besides, the “%Inh” value with EPHA5 and with EPHA6 was 0% throughout.
For the compound `C[C@@H]1CCN(C(=O)N2CCCC2)C[C@@H]1N(C)c1ncnc2[nH]ccc12`, the “%Inh” value came to 0% in the assay with DCAMKL2; 99.8% in the assay on DCAMKL3; 8% in the assay on DDR1; 0% with DDR2; 8% in the assay with DLK; 0% in the assay on DMPK2. For the same compound, the “%Inh” value in the assay with DMPK is given as 72%; in the assay with DRAK1 it was 23%; in the assay on DRAK2, 38%; in the assay on DYRK1A, 0%; in the assay with DYRK1B it was 0%; with DYRK2, 0%. The “%Inh” value in the assay on EGFR is 0%; in the assay on EIF2AK1, 23%; in the assay on EPHA1 it was 1%; with EPHA2, 0%; with EPHA3, 0%; in the assay with EPHA4, 16%. The “%Inh” value in the assay with EPHA5 came to 8%; in the assay with EPHA6, 20%.
Regarding `Cc1ccc(C(=O)Nc2ccc(Oc3ccc4nc(NC(=O)C5CC5)cn4c3)c(F)c2)c(=O)n1-c1ccccc1`, the “%Inh” value in the assay on DCAMKL2 is listed as 0%; in the assay with DCAMKL3, 0%; with DDR1, 98.2%; in the assay on DDR2, 100%; in the assay on DLK it was 35%; in the assay on DMPK2, 0%. Also, the “%Inh” value was determined as 0% with DMPK; 0% with DRAK1; 1% in the assay on DRAK2; 0% in the assay on DYRK1A; 39% in the assay with DYRK1B; 0% in the assay with DYRK2. For the same compound, the “%Inh” value in the assay on EGFR is reported as 0%; in the assay on EIF2AK1 it was 0%; with EPHA1, 91.8%; with EPHA2 it was 98.5%; in the assay with EPHA3, 49%; in the assay on EPHA4, 90.1%. The “%Inh” value in the assay on EPHA5 was found to be 45%; with EPHA6 it was 95.4%.
